Screens as filed in PubChem.
Most compounds without a hit are left out; they make up all but 2.8% or so of the library.
SENP8 block-1 = blocks the human protease SENP8 | Q96LD8 | purified SENP8, Z-RLRGG-aminoluciferin cleavage, luminescence | inhibition, % at 10 µM | 330,000 tested, 1.2% active | AID 2540; in the data active = inhibition above about 50%
Target sequence (Q96LD8 whole entry, looked up): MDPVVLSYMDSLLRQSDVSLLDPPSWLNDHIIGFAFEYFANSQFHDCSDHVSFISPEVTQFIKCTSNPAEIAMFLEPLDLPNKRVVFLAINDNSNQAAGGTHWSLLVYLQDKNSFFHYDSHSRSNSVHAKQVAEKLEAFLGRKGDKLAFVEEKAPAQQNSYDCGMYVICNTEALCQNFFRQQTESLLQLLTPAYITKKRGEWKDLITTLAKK
SENP8 block-2 = inhibitors of human SENP8 protease. AID 602440. 360,000 tested, 0.64% active. Q96LD8. inhibition, % at 20 µM. recombinant SENP8, Nedd8 substrate fluorescence; in the data active = inhibition mostly above about 40%, no sharp cut-off; inactive = mostly below about 27%
SENP6 block = inhibitors of human SENP6 protease. Q9GZR1. Recombinant SENP6 catalytic domain, aminoluciferin luminescence. inhibition, % at 10 µM. 330,000 tested, 1.8% active;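 active = inhibition above about 50% at the single tested dose, limit read from the data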;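 note: plate controls were DMSO wells with enzyme for no effect and DMSO wells lacking enzyme for full effect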
HSP90 inh = inhibitors of HSP90 luciferase refolding in rabbit reticulocyte lysate | luciferase refolding luminescence, 3 h | inhibition, % at 5.6 µM | AID 1789 | 290,000 tested, 0.91% active;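 active = inhibition above the screen-wide mean plus 3 SD, computed separately per campaign, cut at about 16% in these data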;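 note: 0% = DMSO wells and 100% = 60 µM geldanamycin wells; inhibitors lower the luminescence because luciferase stays unfolded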
SENP7 block = SENP7 protease inhibition | Q9BQF6 | recombinant SENP7, Z-RLRGG-aminoluciferin luminescence, 40 min | inhibition, % at 5 µM | 330,000 tested, 1.5% active;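 active = inhibition above about 50% at the single test dose, limit read from the data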;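 note: plate controls were DMSO with enzyme for no effect and no enzyme buffer wells for full effect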
SENP8 confirm = confirmation of human SENP8 protease inhibitors; shares compounds with SENP7 block; Recombinant SENP8, Z-RLRGG-aminoluciferin luminescence, 60 min; inhibition, % at 12.5 µM; 6,200 tested, 40% active; AID 488912;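 active = mean inhibition across replicates above about 50%, limit read from the data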
SENP6 confirm = confirmation of human SENP6 protease inhibitors; recombinant SENP6, Z-RLRGG-aminoluciferin luminescence; AID 488915; shares compounds with SENP7 block; 6,200 tested, 58% active; inhibition, % at 12.5 µM
SENP7 conf = confirmation of human SENP7 protease inhibitors; shares compounds with SENP7 block; recombinant SENP7, Z-RLRGG-aminoluciferin luminescence, 40 min; inhibition, % at 12.5 µM; 6,200 tested, 69% active; AID 488917
Casp3 select = selectivity test for SENP inhibitors: human caspase-3 inhibition | shares compounds with SENP7 block | purified caspase-3, Z-DEVD-aminoluciferin luminescence, 60 min | inhibition, % at 12.5 µM | 6,200 tested, 60% active;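 active = mean inhibition above about 50%, limit read from the data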;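 note: plate controls were enzyme with DMSO for no effect and wells without caspase-3 for full effect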
Target sequence (P42574 28-227 limits assumed): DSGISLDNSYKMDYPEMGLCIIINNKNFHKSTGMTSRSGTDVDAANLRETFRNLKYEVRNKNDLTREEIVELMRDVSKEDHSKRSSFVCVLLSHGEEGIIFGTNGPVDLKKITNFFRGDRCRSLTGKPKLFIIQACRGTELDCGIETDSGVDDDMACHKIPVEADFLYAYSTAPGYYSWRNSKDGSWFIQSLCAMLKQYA
Luc interf = counter-screen for SENP inhibitors: luminescence interference; shares compounds with SENP7 block; Pre-incubated SENP8/Z-RLRGG-aminoluciferin, luciferase luminescence interference; inhibition, % at 12.5 µM; 6,200 tested, 39% active;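 active = mean inhibition above about 50% when retested at one dose, limit read from the data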;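 note: plate controls were DMSO wells with completed reaction for no effect and substrate without enzyme for full effect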
* marks the source's active call; other numbers are inactive results; · = not tested or not shown.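 Rule for the calls, unless noted: active = mean inhibition above about 50% in the one-dose retest (limit read from the data); inactive = the rest.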

SMILES	SENP8 block-1	SENP8 block-2	SENP6 block	HSP90 inh	SENP7 block	SENP8 confirm	SENP6 confirm	SENP7 conf	Casp3 select	Luc interf
O=C(Nc1nc(COc2ccccc2)cs1)C1CCC1	1	12	54*	0	10	-28	-20	-11	-7	-3
c1ccc(CSc2nnc3ccc(-c4ccncc4)nn23)cc1	-10	29	-6	2	-11	·	·	·	·	·
O=C(c1cc(-c2ccc(Br)cc2)nc2ccccc12)N1CCN(c2ccccc2O)CC1	-9	12	-15	·	-8	·	·	·	·	·
COc1cccc(-c2csc(N3CCN(CC(=O)NNC(=O)c4ccc(Cl)cc4)CC3)n2)c1	-6	2	-9	4	-7	·	·	·	·	·
Cc1ccccc1-c1nc2sc(-c3ccccc3)cc2c(=O)o1	37	-41	80*	1	84*	-21	-10	-7	9	-5
O=C(Nc1sc2c(c1C(=O)O)CCC2)c1ccco1	91*	-81	97*	-1	91*	94*	94*	101*	96*	93*
CN(C(=O)c1ccc2c(=O)n3c(nc2c1)CCCCC3)c1ccccc1F	-9	7	-2	-7	-13	·	·	·	·	·
O=C1C2CCCN2C(c2cccc(F)c2)N1c1cccc(Cl)c1 (stereo not given)	5	10	5	1	-1	·	·	·	·	·
COCn1c(-c2cccc(Br)c2)nc2ccccc21	22	10	51*	4	40	23	20	65*	42	55*
O=[N+]([O-])c1cc([N+](=O)[O-])c2nonc2c1Nc1ccccc1O	8	22	26	6	20	·	·	·	·	·
Cn1c(C(=O)NN)cc2cc(Oc3ccccc3)ccc21	-4	-148	-34	3	2	·	·	·	·	·
Clc1ccc(-n2nnc(-c3cccnc3)n2)cc1Cl	19	17	62*	-5	51*	6	12	31	51*	8
Cc1ccccc1-c1nc(-c2ccc(NC(=O)c3cccs3)cc2)no1	17	-25	28	-1	51*	15	17	48	46	41
CCOC(=O)Nc1cc2c(cc1C(C)=O)OCO2	-10	-245	-4	-3	-11	·	·	·	·	·
CC1=CC=CC2=NC(=O)CC(C)(C(=O)N(CC(=O)NC3CCCC3)Cc3ccc(Cl)cc3)N12 (stereo not given)	1	-312	-4	3	0	·	·	·	·	·
CC(=O)c1cccc(NC(=S)Nc2cccc3ccccc23)c1	62*	-396	84*	8	19	1	7	5	10	13
O=C(Nc1ccccc1)c1ccc(COc2ccccc2)cc1	-9	3	44	-1	64*	-26	-12	-4	-1	-5
CC(=O)Oc1cccc(/C=C2\Sc3ccccc3C2=O)c1	89*	-6	91*	8	83*	75*	94*	68*	41	23
O=[N+]([O-])c1nn(-c2ccc3c(c2)OCCO3)n(O)c1=NCCCO	1	21	4	4	4	·	·	·	·	·
C/C(=N/OC(=O)c1ccc(C)cc1)c1cccs1	98*	18	97*	2	100*	98*	99*	102*	97*	97*
CCCn1c(SCc2nc3sc(C)c(C)c3c(=O)[nH]2)nc2ccccc2c1=O	2	15	-11	-1	0	·	·	·	·	·
Cc1ccc(NC(=O)c2ccccc2F)nc1	44	-318	74*	5	51*	33	58*	85*	86*	49
Cc1ccc(-c2csc(NC(=O)c3ccc(Br)cc3)c2C(=O)O)cc1	86*	-168	71*	-4	11	-8	87*	74*	76*	29
Cc1ccsc1C=C1C(=O)c2ccccc2C1=O	44	31	11	3	69*	74*	66*	79*	69*	37
